# Reference: the supplement of paper PMC11624193, “Coupling cellular drug-target engagement to downstream pharmacology with CeTEAM” (Nature Communications, 2024)
# Where a name gives a salt, the structure may show the parent alone.
# Target: PARP1 L713F-nLuc biosensor (HCT116) (UniProt P09874)
# Assay: PARP1 L713F-nLuc/akaLuc ratio relative to DMSO control (biosensor stabilization) (fold change); higher = more PARP1 biosensor stabilization (target engagement / stabilizer), active = hit call of the paper
# Settings: 24 h;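 active = log2 fold change beyond 2 SD from the library mean after excluding viability outliers; inactive = within 2 SD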
# [1] = stock concentration (mM; final µM = stock mM x 1): 10
# [2] = stock concentration (mM; final µM = stock mM x 1): 2
# Sequence of PARP1 L713F-nLuc biosensor (HCT116) (P09874 whole entry L713F, looked up): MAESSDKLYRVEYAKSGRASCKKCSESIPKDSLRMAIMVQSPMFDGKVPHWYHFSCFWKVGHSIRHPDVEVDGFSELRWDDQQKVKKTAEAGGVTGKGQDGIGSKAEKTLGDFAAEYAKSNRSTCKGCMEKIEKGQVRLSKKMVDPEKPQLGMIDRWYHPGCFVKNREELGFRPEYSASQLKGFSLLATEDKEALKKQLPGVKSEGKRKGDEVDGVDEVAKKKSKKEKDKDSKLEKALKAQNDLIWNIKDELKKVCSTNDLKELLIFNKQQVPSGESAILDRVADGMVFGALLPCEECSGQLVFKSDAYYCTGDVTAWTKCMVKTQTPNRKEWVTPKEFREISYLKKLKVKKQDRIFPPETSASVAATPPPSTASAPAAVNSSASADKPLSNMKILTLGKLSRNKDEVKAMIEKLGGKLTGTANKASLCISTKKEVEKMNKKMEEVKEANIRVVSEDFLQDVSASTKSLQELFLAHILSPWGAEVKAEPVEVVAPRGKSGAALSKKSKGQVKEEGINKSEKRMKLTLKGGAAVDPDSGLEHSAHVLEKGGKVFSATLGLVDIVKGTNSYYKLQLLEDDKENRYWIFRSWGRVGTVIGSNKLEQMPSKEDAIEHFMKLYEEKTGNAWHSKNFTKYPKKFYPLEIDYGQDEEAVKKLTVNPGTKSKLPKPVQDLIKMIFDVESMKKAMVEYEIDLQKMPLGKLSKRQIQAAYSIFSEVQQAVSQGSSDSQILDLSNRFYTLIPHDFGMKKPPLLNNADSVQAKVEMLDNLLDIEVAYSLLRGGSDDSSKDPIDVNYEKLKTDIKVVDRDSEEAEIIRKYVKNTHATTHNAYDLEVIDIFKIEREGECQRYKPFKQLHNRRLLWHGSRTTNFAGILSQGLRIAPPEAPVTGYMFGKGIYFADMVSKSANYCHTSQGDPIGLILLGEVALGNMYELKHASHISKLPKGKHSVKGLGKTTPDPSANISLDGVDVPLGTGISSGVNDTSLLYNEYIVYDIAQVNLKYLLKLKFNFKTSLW
smiles,measurement,setting,value
Nc1nc(=O)n([C@H]2C[C@H](O)[C@@H](CO)O2)cc1F [5-Fluoro-2'-deoxycytidine],PARP1 L713F-nLuc/akaLuc ratio,[1],0.559 (inactive)
"C=CC(=O)Nc1cccc(Nc2nc(Nc3ccc(OCCOC)cc3)ncc2F)c1 [Spebrutinib (CC-292, AVL-292)]",PARP1 L713F-nLuc/akaLuc ratio,[1],0.464 (inactive)
Oc1cc(O)c2c(c1)OC1(c3ccc(O)c(O)c3)Oc3cc(O)c4c(c3C2C1O)OC(c1ccc(O)c(O)c1)C(O)C4 (centres undefined) [Procyanidin A1],PARP1 L713F-nLuc/akaLuc ratio,[1],1.43 (inactive)
N#Cc1c[nH]c2ccc(-c3ccc(-c4c(O)cccc4O)cc3)cc12,PARP1 L713F-nLuc/akaLuc ratio,[1],0.933 (inactive)
CCCCC(=O)OCC(=O)[C@]1(O)Cc2c(O)c3c(c(O)c2[C@@H](O[C@H]2C[C@H](NC(=O)C(F)(F)F)[C@H](O)[C@H](C)O2)C1)C(=O)c1c(OC)cccc1C3=O [Valrubicin],PARP1 L713F-nLuc/akaLuc ratio,[1],1.13 (inactive)
CCc1c(N(CC)C2CCOCC2)cc2oc(C3CCN(C(C)C)CC3)cc2c1C(=O)NCc1c(C)cc(C)[nH]c1=O,PARP1 L713F-nLuc/akaLuc ratio,[2],0.847 (inactive)
N#Cc1cccnc1N1CCN(C(=O)c2cccc(Cc3n[nH]c(=O)c4ccccc34)c2)CC1,PARP1 L713F-nLuc/akaLuc ratio,[1],2.72 (active)
NCCNc1ccc(NCCN)c2c1C(=O)c1ccncc1C2=O [Pixantrone Maleate],PARP1 L713F-nLuc/akaLuc ratio,[1],1.15 (inactive)
CC[C@]1(O)C[C@H]2CN(CCc3c([nH]c4ccccc34)[C@@](C(=O)OC)(c3cc4c(cc3OC)N(C=O)[C@H]3[C@@](O)(C(=O)OC)[C@H](OC(C)=O)[C@]5(CC)C=CCN6CC[C@]43[C@@H]65)C2)C1 [Vincristine sulfate],PARP1 L713F-nLuc/akaLuc ratio,[1],0.783 (inactive)
Cn1cc(-c2cn3nccc3c(-c3cnn([C@]4(CC#N)C[C@@H](C#N)C4)c3)n2)cn1 [Ropsacitinib],PARP1 L713F-nLuc/akaLuc ratio,[1],1.02 (inactive)
O=C(O)c1cnn(-c2nc3cc(OC(F)(F)F)c(Cl)cc3[nH]2)c1,PARP1 L713F-nLuc/akaLuc ratio,[1],0.757 (inactive)
Cn1cc(C2=C(c3cn(CCCSC(=N)N)c4ccccc34)C(=O)NC2=O)c2ccccc21 [Ro 31-8220 (mesylate)],PARP1 L713F-nLuc/akaLuc ratio,[1],1.62 (inactive)
Cc1cc(Nc2ccc(NC(=O)c3ccc(Nc4ccnc5ccccc45)cc3)cc2)nc(N)n1,PARP1 L713F-nLuc/akaLuc ratio,[1],1.38 (inactive)
Cc1cc(Nc2cc(N3CCN(C)CC3)nc(/C=C/c3ccccc3)n2)n[nH]1,PARP1 L713F-nLuc/akaLuc ratio,[1],1.27 (inactive)
O=c1ncn2nc(Sc3ccc(F)cc3F)ccc2c1-c1c(Cl)cccc1Cl,PARP1 L713F-nLuc/akaLuc ratio,[1],0.808 (inactive)
CCN(c1cc(-c2ccc(CN3CCOCC3)cc2)cc(C(=O)NCc2c(C)cc(C)[nH]c2=O)c1C)C1CCOCC1 [Tazemetostat (EPZ-6438)],PARP1 L713F-nLuc/akaLuc ratio,[2],1.21 (inactive)
Cn1cc(C[C@@H](N)C(=O)O)c2ccccc21 [Indoximod (NLG-8189?],PARP1 L713F-nLuc/akaLuc ratio,[2],0.857 (inactive)
C/C=C(\CC[C@@H](C)[C@H]1CC[C@H]2[C@@H]3CC=C4C[C@@H](O)CC[C@]4(C)[C@H]3CC[C@]12C)C(C)C [Fucosterol],PARP1 L713F-nLuc/akaLuc ratio,[1],1.04 (inactive)
FC(F)c1nc2ccccc2n1-c1nc(N2CCOCC2)nc(N2CCOCC2)n1,PARP1 L713F-nLuc/akaLuc ratio,[1],0.962 (inactive)
COc1cc2c(cc1OC)-c1c(C)c3ccc(OC)c(OC)c3c[n+]1CC2 [Dehydrocorydaline],PARP1 L713F-nLuc/akaLuc ratio,[1],0.741 (inactive)
O=C(NOC[C@H](O)CO)c1ccc(F)c(F)c1Nc1ccc(I)cc1F,PARP1 L713F-nLuc/akaLuc ratio,[1],0.6 (inactive)
N#Cc1ccc(-c2cnc3[nH]cc(NC(=O)c4cccnc4)c3c2)cc1,PARP1 L713F-nLuc/akaLuc ratio,[1],0.668 (inactive)
Cc1nc(-c2cccnc2)sc1C(=O)Nc1ccccc1-c1cn2c(CN3CCOCC3)csc2n1,PARP1 L713F-nLuc/akaLuc ratio,[1],0.883 (inactive)
Cc1ccc(C(=O)Nc2ccc(Oc3cc4cnn(C)c4cc3-c3cn[nH]c3)c(F)c2)c(=O)n1-c1ccc(F)cc1,PARP1 L713F-nLuc/akaLuc ratio,[1],1.52 (inactive)
O[C@@H]1CO[C@H]2[C@@H]1OC[C@H]2Oc1nc2nc(-c3ccc(-c4ccccc4)cc3)c(Cl)cc2[nH]1,PARP1 L713F-nLuc/akaLuc ratio,[1],0.439 (inactive)
N#Cc1cc(F)cc(Oc2ccc(S(=O)(=O)C(F)F)c3c2CC(F)(F)[C@H]3O)c1,PARP1 L713F-nLuc/akaLuc ratio,[1],0.774 (inactive)
Cn1cnc2c(F)c(Nc3ccc(Br)cc3Cl)c(C(=O)NOCCO)cc21 [Selumetinib (AZD6244)],PARP1 L713F-nLuc/akaLuc ratio,[1],0.465 (inactive)
N#Cc1cc(F)cc(Oc2ccc3c(c2C(F)F)[C@@H](O)C(F)(F)S3(=O)=O)c1,PARP1 L713F-nLuc/akaLuc ratio,[1],1.92 (inactive)
Cc1cc(-c2ccccc2)cc(C(=O)NNS(=O)(=O)c2ccccc2)c1F,PARP1 L713F-nLuc/akaLuc ratio,[1],0.665 (inactive)
O=C(Nc1ccc(Cl)cc1)c1cc2ccccc2cc1OP(=O)(O)O,PARP1 L713F-nLuc/akaLuc ratio,[1],1.35 (inactive)
COc1ccc(-c2c(-c3ccc(C#N)c(F)c3)nc(N3CCC(N)CC3)n(C)c2=O)cc1F [Pulrodemstat (benzenesulfonate)],PARP1 L713F-nLuc/akaLuc ratio,[1],1.26 (inactive)
C[C@H]1CNCCCN1S(=O)(=O)c1cccc2cncc(F)c12 [Ripasudil (K-115) hydrochloride dihydrate],PARP1 L713F-nLuc/akaLuc ratio,[1],1.12 (inactive)
Cc1nc(C(=O)NCC(=O)O)c(O)c2ccc(Oc3ccccc3)cc12 [Roxadustat],PARP1 L713F-nLuc/akaLuc ratio,[1],1.02 (inactive)
O=C(c1ccc(OCCN2CCCCC2)cc1)c1c(-c2ccc(O)cc2)sc2cc(O)ccc12 [Raloxifene HCl],PARP1 L713F-nLuc/akaLuc ratio,[1],0.932 (inactive)
Nc1nc(N)c2nc(-c3cccc(O)c3)c(-c3cccc(O)c3)nc2n1,PARP1 L713F-nLuc/akaLuc ratio,[1],1.46 (inactive)
CCS(=O)(=O)N1CCC([C@@H](C)n2c(C)c(C(=O)NCc3c(OC)cc(C)[nH]c3=O)c3ccccc32)CC1,PARP1 L713F-nLuc/akaLuc ratio,[1],1.51 (inactive)
CC1(C)C(=O)NC2=C1C(=O)C(=O)c1ccccc12,PARP1 L713F-nLuc/akaLuc ratio,[1],0.888 (inactive)
CNC(=O)N1N=C(c2ccc(N3CCN(C)CC3)cc2)c2cc(OC)c(OC)cc2C[C@H]1C,PARP1 L713F-nLuc/akaLuc ratio,[1],1.27 (inactive)
O=C(O)CNC(=O)c1ncc(-c2cccc(Cl)c2)cc1O [Vadadustat],PARP1 L713F-nLuc/akaLuc ratio,[1],1.03 (inactive)
COc1cc(C(=O)Nc2ccccc2-c2cn3c(CN4CCNCC4)csc3n2)cc(OC)c1OC,PARP1 L713F-nLuc/akaLuc ratio,[1],0.569 (inactive)
CCCCCC1CC1CC1CC1CCCCCCCC(=O)O (centres undefined),PARP1 L713F-nLuc/akaLuc ratio,[1],1.14 (inactive)
COc1ccccc1C(=O)Nc1cc2c(cc1N1CCCC1)n(C)c(=O)n2C,PARP1 L713F-nLuc/akaLuc ratio,[1],0.797 (inactive)
O=C(O)c1cccc(CN2C(=O)/C(=C(\c3ccccc3)c3ccc(Cl)cc3)c3ccccc32)c1,PARP1 L713F-nLuc/akaLuc ratio,[1],1.18 (inactive)
CCNC(=O)C#Cc1ccc2c(C(=Nc3ccc(CN(C)C)cc3)c3ccccc3)c(O)[nH]c2c1,PARP1 L713F-nLuc/akaLuc ratio,[1],0.604 (inactive)
CC(C)n1cnc2c(NCCc3ccc(O)cc3)nc(-c3csc4ccccc34)nc21 [StemRegenin 1 (SR1)],PARP1 L713F-nLuc/akaLuc ratio,[1],0.788 (inactive)
CCCCNc1ncc(C(=O)NCc2ccc(-n3ccnc3)cc2)c(NC2CCC(O)CC2)n1 (centres undefined),PARP1 L713F-nLuc/akaLuc ratio,[1],0.954 (inactive)
COc1cc2ncnc(Nc3ccc(O)cc3)c2cc1OC,PARP1 L713F-nLuc/akaLuc ratio,[1],0.842 (inactive)
CN(C)C(=N)N=C(N)N [Metformin D6 (hydrochloride)],PARP1 L713F-nLuc/akaLuc ratio,[1],1.08 (inactive)
CCN(C(=O)CO)[C@H]1CN(/C(=N\C#N)Nc2cccc(OC(F)F)c2)N=C1c1ccc(Cl)c(Cl)c1,PARP1 L713F-nLuc/akaLuc ratio,[1],1.37 (inactive)
N#CCNC(=O)c1ccc(-c2ccnc(Nc3ccc(N4CCOCC4)cc3)n2)cc1 [Momelotinib (CYT387)],PARP1 L713F-nLuc/akaLuc ratio,[1],0.585 (inactive)
O=C(/C=C/N1C[C@H]2C[C@@H]1CN2c1ccccn1)c1ccccc1O,PARP1 L713F-nLuc/akaLuc ratio,[1],1.3 (inactive)
CNC(=O)c1cc(COc2nnc(Nc3ccc(Cl)cc3)c3ccoc23)ccn1 [Telatinib],PARP1 L713F-nLuc/akaLuc ratio,[1],1.17 (inactive)
N#CC[C@H](C1CCCC1)n1cc(-c2ncnc3[nH]ccc23)cn1 [Ruxolitinib (phosphate)],PARP1 L713F-nLuc/akaLuc ratio,[1],0.575 (inactive)
NNc1nncc2ccccc12 [Hydralazine (hydrochloride)],PARP1 L713F-nLuc/akaLuc ratio,[1],0.617 (inactive)
O=C1C(Cl)=C(NCCN2CCOCC2)C(=O)c2ncccc21,PARP1 L713F-nLuc/akaLuc ratio,[1],0.636 (inactive)
CC(C)N(C(=O)c1cc(F)ccc1Oc1cncnc1N1CC2(CCN(CC3CCC(NS(C)(=O)=O)CC3)CC2)C1)C(C)C (centres undefined),PARP1 L713F-nLuc/akaLuc ratio,[1],0.677 (inactive)
COc1cc2c(N3CCN(C(=O)Nc4ccc(OC(C)C)cc4)CC3)ncnc2cc1OCCCN1CCCCC1 [Tandutinib (MLN518)],PARP1 L713F-nLuc/akaLuc ratio,[2],1.73 (inactive)
CN(C)c1ccc(-c2nc3ncc(Cl)c(N4CCN(CC(=O)Nc5nccs5)CC4)c3[nH]2)cc1,PARP1 L713F-nLuc/akaLuc ratio,[2],0.845 (inactive)
CC(C)Cn1cnc2c(N)nc3ccccc3c21 [Imiquimod],PARP1 L713F-nLuc/akaLuc ratio,[2],1.02 (inactive)
CNC(=O)c1ccc(-c2cnc3ncc(Cc4ccc5ncccc5c4)n3n2)cc1F,PARP1 L713F-nLuc/akaLuc ratio,[2],0.95 (inactive)
Cn1cc(-c2ccc(F)c(C(F)(F)F)c2)nc1C1CCN(c2ncnc3[nH]ncc23)CC1,PARP1 L713F-nLuc/akaLuc ratio,[2],0.945 (inactive)
CCn1cc(C(=O)O)c(=O)c2cc(F)c(N3CCNCC3)nc21 [Enoxacin (hydrate)],PARP1 L713F-nLuc/akaLuc ratio,stock concentration (mM; final µM = stock mM x 1): 9,0.596 (inactive)
Cc1cc(C)c(CNC(=O)c2cc(-c3ccc(CN4CCOCC4)cc3)cc3c2cnn3C2CCCC2)c(=O)[nH]1,PARP1 L713F-nLuc/akaLuc ratio,[2],1.45 (inactive)
CN(C(=O)c1ccc(F)cc1C(F)(F)F)C1CCN(c2nnc(-c3ccnn3C)c3ccccc23)CC1,PARP1 L713F-nLuc/akaLuc ratio,[2],1.11 (inactive)
